# Assay outcomes from PubChem.
# SRC1 inh = SRC1 coactivator transcriptional activity inhibitors, primary screen, cell-based, luminescence; hit rate 0.12% among 360,000; HEK293 GAL4-SRC1 luciferase reporter; inhibition, % at 3.6 µM; AID 588354, 2011;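 active means inhibition above the campaign mean plus 3 SD, with each screening campaign given its own cutoff, cut at about 60% in these data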;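 further: 0% = DMSO treated cells and 100% = gossypol at 36 µM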
# SRC3 inh = SRC3 coactivator transcriptional activity inhibitors, primary screen, cell-based, luminescence; Nuclear receptor coactivator 3 (Homo sapiens), Q9Y6Q9; HEK293 GAL4-SRC3 luciferase reporter; inhibition, % at 3.6 µM; hit rate 0.17% among 360,000; AID 588352, 2011;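 active means inhibition above a per-campaign cutoff, the mean of all compounds plus 3 SD, cut at about 60% in these data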;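 further: 0% = DMSO-treated cells and 100% = gossypol-treated cells at 36 µM; higher means less SRC3-driven luciferase light from the GAL4 reporter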
# NR2F2 inh = NR2F2 transcriptional activity inhibitors, primary screen, cell-based, luciferase reporter, HEK293T, luminescence. COUP transcription factor 2 (Homo sapiens), P24468. HEK293T NGFI-A luciferase reporter. inhibition, % at 8.6 µM. hit rate 0.7% among 370,000;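 active means inhibition above a per-plate cutoff, mean inhibition of test wells between control levels plus 3 SD, cut at about 38% in these data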;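 further: cells cotransfected with COUP-TFII expression vector driving the NGFI-A reporter; 0% = median of COUP-TF2 test wells and 100% = reporter-only cells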
# Target sequence (P24468 whole entry, looked up): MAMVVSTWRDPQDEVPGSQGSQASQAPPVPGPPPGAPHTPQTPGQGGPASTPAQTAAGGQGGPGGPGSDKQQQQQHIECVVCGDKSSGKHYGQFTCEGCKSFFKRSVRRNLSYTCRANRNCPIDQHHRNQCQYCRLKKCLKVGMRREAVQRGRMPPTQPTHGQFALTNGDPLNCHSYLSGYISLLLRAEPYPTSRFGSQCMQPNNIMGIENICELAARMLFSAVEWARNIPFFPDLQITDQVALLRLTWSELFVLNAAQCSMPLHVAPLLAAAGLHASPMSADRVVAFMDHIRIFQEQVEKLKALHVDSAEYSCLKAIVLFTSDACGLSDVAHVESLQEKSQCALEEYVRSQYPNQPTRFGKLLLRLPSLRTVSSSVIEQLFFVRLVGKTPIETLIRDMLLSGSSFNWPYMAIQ
# NR5A2 inv ag = LRH-1 (NR5A2) inverse agonists, primary screen, cell-based, luminescence, HEK293T, StAR-luciferase reporter | Nuclear receptor subfamily 5 group A member 2 (Homo sapiens), O00482 | LRH-1 transfected, 24 h | inhibition, % at 3.6 µM | hit rate 0.13% among 360,000;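 active means inhibition above the mean inhibition of all tested compounds plus 3 SD, cut at about 73% in these data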;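 further: 0% = DMSO wells and 100% = reporter-only cells lacking LRH-1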
# SRC2 inh = inhibition of GAL4-SRC2 driven luciferase reporter, primary screen, SRC2 inhibitor project, cell-based, luminescence; inhibition, % at 9 µM; Nuclear receptor coactivator 2 (Homo sapiens), Q15596; HEK293 GAL4-SRC2 luciferase reporter; AID 651957, 2012; hit rate 0.17% among 370,000;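 active means inhibition above the mean inhibition of all tested compounds plus 3 SD, set per campaign, cut at about 52% in these data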;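 further: 0% = DMSO treated cells and 100% = cells given Gossypol at 36 µM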
# Gli-Sufu block = Gli-Sufu pathway antagonists, primary screen, luciferase luminescence, Sufu-KO-LIGHT cells, uHTS; Sufu-KO-LIGHT fibroblasts, Gli luciferase reporter luminescence; inhibition, % at 5 µM; hit rate 0.74% among 340,000; AID 588413, 2011;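 active means inhibition above about 55%, limit read from the data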;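 further: 0% = DMSO-treated cells and 100% = wells with medium but no cells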
# Gli-Sufu confirm = Gli-SUFU pathway antagonists, confirmation, single concentration, luciferase luminescence, Sufu-KO-LIGHT cells. shares compounds with Gli-Sufu block. Gli luciferase reporter. hit rate 40% among 2,500. inhibition, % at 5 µM. AID 602428, 2012;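 active means mean inhibition at 5 µM reaching about 45%, limit read from the data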;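 further: plate controls were DMSO-treated cells for no effect and wells lacking cells for full effect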
# Gli cytotox = cytotoxicity in Sufu-KO-LIGHT cells, confirmation, cytotoxicity control for Gli-SUFU antagonist project, cell-based, ATP luminescence, single concentration; shares compounds with Gli-Sufu block; cytotoxicity, % at 5 µM; hit rate 32% among 2,500; AID 651994, 2013;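 active means mean cytotoxicity at 5 µM above about 25%, limit read from the data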;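 further: cells exposed to compound overnight for roughly 16 to 18 hours; plate controls were DMSO wells with cells for no effect and medium without cells for full effect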
# Wnt3a cs = Wnt3a reporter signal inhibition, confirmation, counter-screen for Gli-SUFU antagonist project, Wnt-LIGHT cells, luminescence, single concentration | shares compounds with Gli-Sufu block | Wnt3a-driven luciferase reporter | inhibition, % at 6.25 µM | hit rate 20% among 2,500 | AID 651995, 2013;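 active means mean inhibition above about 25%, limit read from the data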
# Starred values were filed as active, the others as inactive; · = not tested or not shown. Sampled rows, rich in hits. Any-hit rate of the full collection: about 1.3%.
SMILES,SRC1 inh,SRC3 inh,NR2F2 inh,NR5A2 inv ag,SRC2 inh,Gli-Sufu block,Gli-Sufu confirm,Gli cytotox,Wnt3a cs
Cc1c(NC(=S)NC(NC(=O)C(C)(C)C)C(Cl)(Cl)Cl)c(=O)n(-c2ccccc2)n1C (stereo unspecified),-6,12,8,13,0,51,25,1,6
CCOc1ccc2nc(NC(=O)CSc3nnnn3C3CCCCC3)sc2c1,-32,-9,-1,-47,-23,71*,6,11,-84
CC(C)c1ccc(C(O)c2cnc(C(C)C)n2C)cc1 (stereo unspecified),-37,-25,-24,-44,-15,95*,10,2,-70
COc1ccc(N(CC(=O)NCc2ccc3c(c2)OCO3)C(=O)c2csnn2)cc1,5,5,-26,-1,-41,-20,·,·,·
O=C(Cn1ccc(C(F)(F)F)n1)N/N=C/c1ccc2c(c1)OCO2,-15,-15,6,-3,-24,58*,9,21,-68
O=C(NCc1ccccc1)C1CC2CCCC(C1)C2=O (stereo unspecified),8,9,0,0,-40,94*,14,18,-12
COC(=O)C[C@@H]1CC[C@H]2[C@@H](COc3ccc(NS(=O)(=O)c4ccccc4F)cc3C(=O)N2C)O1,·,·,-5,·,9,·,·,·,·
COCCn1c(C)cc(C(=O)CSc2nc3ccccc3o2)c1C,-80,-64,-39,-128,-64,-84,·,·,·
COC(=O)c1ccc(S(=O)(=O)N2CCC(NC(=O)Cc3ccccc3)CC2)cc1,·,·,-4,·,-18,·,·,·,·
CC(=O)Nc1ccc(S(=O)(=O)N(Cc2ccccc2)C(C)C)cc1,12,5,17,8,-21,57*,56*,12,19
C[N+]1(CC(=O)OC2CCCCCCCCCCC2)CCCC1,-25,1,-14,18,24,65*,56*,29*,-30
COC(=O)[C@]1(CNC(=O)C(C)(C)C)CC(=O)N(C)[C@@H]1c1ccccc1,·,·,-5,·,-7,·,·,·,·
CC(C)C(=O)Nc1nnc(CCc2nnc(NC(=O)C(C)C)s2)s1,6,5,3,10,22,-3,·,·,·
CCOC(=O)CCC(NC(=O)c1cncc(O)c1)C(=O)OCC (stereo unspecified),-12,6,-3,11,-9,2,·,·,·
Cc1ccc(-n2c(C)cc(/C=C3\SC(=O)NC3=O)c2C)cc1,-167,-94,-3,-113,-4,-86,·,·,·
CCc1cccc2c(C(=O)COC(=O)c3nn(C)c(=O)c4ccccc34)c[nH]c12,1,-29,7,-20,-21,99*,30,6,-86
CCOC(=O)N(C)[C@H]1C[C@H]2c3[nH]c4c(-c5cccc(C)c5)cccc4c3CCN2C[C@H]1[C@H](C)O,·,·,2,·,1,·,·,·,·
COC(=O)C1CN(Cc2ccc(F)cc2)CCS(=O)(=O)N1Cc1ccc(C)cc1 (stereo unspecified),·,·,7,·,20,·,·,·,·
c1ccn2cc(-c3ccc4c(c3)OCCO4)nc2c1,-65,-49,6,-74,0,-54,·,·,·
CC[C@]12c3[nH]c4cc(CCC(=O)N(C)C)ccc4c3CCN1C(=O)[C@@H](CC(=O)NC/C=C(\C)CCC=C(C)C)C[C@@H]2C(=O)N1CCN(C(=O)C2CC2)CC1,-13,-1,-12,-11,-10,53,54*,29*,-23
O=C(/C=C/c1ccc(S(=O)(=O)N2CCOCC2)cc1)NCc1ccccc1F,-3,3,33,8,-4,52,33,9,-5
COc1cc(/C=C2\SC(=S)N(CCC(=O)NC3CCCC3)C2=O)cc(OC)c1OC,7,58,3,8,-3,-13,·,·,·
C[C@H]1[C@@H](NC(=O)C(c2ccccc2)c2ccccc2)CC[C@@]23CCCN2C(=O)CCC[C@@H]13,·,·,-32,·,·,·,·,·,·
